Shown are actives, neighbours in structure and some others; about 19% of the full set was active somewhere.
Chronic BCR inh – chronic active BCR signaling inhibition; actives 0.05% (n = 340,000); Potency, µM (top dose mostly 46.1 µM), actives largely listed as inhibitors; AID 493014; ABC-DLBCL IkBa-CBG/CBR reporter, luminescence ratio, 4 h; active means well fitted inhibition curve with a large enough effect in the signal ratio, with a control signal flat, not every such curve was filed as active; inconclusive means small, poorly fitted or top-dose-only effect, or effect the other way, or a change in a side signal; the % refers to the signal ratio
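Doxycycline induced both beetle luciferases in TMD8 lymphoma cells; IKK-driven degradation limits the IkappaBalpha-fused green signal, while red luminescence normalises for cell number and nonspecific effects. Compounds tested up to 46 uM, 4 hrs.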
SW480 rerep – DNA re-replication induction in SW480 cells. AID 624297. actives 1.8% (n = 340,000). Potency, µM (doses to about 46.1 µM), most hits filed as activators. SW480 DNA re-replication, Hoechst DNA content imaging, 48 h; further: nearly all actives have a fitted effect of over 55% in size
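Readout is total intensity of Hoechst-stained nuclei, excited at 405 nm and collected at 500-530 nm. Compound treatment lasted 48 hr at 37 C in 5% CO2 before staining.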
IL1B secr inh – inflammasome signaling inhibition, IL-1 beta readout; activity change, % at 57.5 µM; AID 743279; actives 4.7% (n = 360,000); THP-1 LPS/ATP IL-1B secretion, AlphaLISA, 16 h; hits give low values; in the data active means activity change below about -50%; inconclusive means mostly about -30% to -49%
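Secreted IL-1B measured by AlphaLISA bead assay after 16 h compound exposure of THP-1 cells; compounds (final up to 57.5 uM) added 1 h before LPS (250 ng/mL) and ATP (1.25 mM) stimulation; lower signal means less secretion.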
MCF10A rereplic – DNA re-replication induction in MCF 10a cells; MCF 10A DNA re-replication, Hoechst nuclear intensity, 48 h; Potency, µM (doses to about 46.1 µM), actives largely listed as activators; actives 2.9% (n = 350,000); AID 624296; further: nearly all actives have a fitted effect of over 50% in size
DT40 TDP1 CPT – DT40-hTDP1 cell growth loss with CPT | actives 12% (n = 420,000) | chicken DT40 Tdp1-/-;hTDP1 cells + 20 nM CPT, ATP luminescence, 48 h | Potency, µM (highest dose often 46.2 µM), usual class: inhibitors | AID 686979; further: nearly all actives have a fitted effect of over 55% in size
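Chicken DT40 Tdp1-/- cells complemented with human TDP1, 400 cells/well, exposed to compounds plus 20 nM camptothecin for at least 48 h at 37 C; viability read as ATP content by CellTiter-Glo luminescence.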
DT40 TDP1 no CPT – qHTS for Inhibitors of human tyrosyl-DNA phosphodiesterase 1 (TDP1): qHTS in cells in absence of CPT | DT40 Tdp1-/- hTDP1 cells, no CPT, ATP luminescence, 48 h | AID 686978, 2013 | Potency, µM (titrated, usually from 46.2 µM), hits mostly inhibitors | actives 15% (n = 420,000); further: nearly all actives have a fitted effect of over 55% in size
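DT40 Tdp1-/-;hTDP1 cells, no CPT (DMSO vehicle only), 400 cells/well; compounds pin-transferred; ≥48 hr, 37 °C; CellTiter-Glo 30 min RT dark, luminescence read.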
A number is an active result; - = inactive; ? = inconclusive; . = no result shown; [ ] = remark or other dose. Unless noted, the call rests on the fitted dose curve; in most records, active means well fitted curve in the direction sought with a large enough effect; inconclusive means small, poorly fitted or top-dose-only effect, or another doubt; inactive means no such curve, though single readings can be large; an effect the other way counts as inactive or inconclusive.

SMILES	Chronic BCR inh	SW480 rerep	IL1B secr inh	MCF10A rereplic	DT40 TDP1 CPT	DT40 TDP1 no CPT
Cc1ccc2c(c1)C(=O)C(=O)N2c1ccc(Cl)cc1	-	-	-	-	?	?
CCCC1NC(=O)c2cc3ccccc3cc2-n2c1nc1ccc(F)cc1c2=O (configuration not stated)	.	.	-	.	?	21µM
CN(c1cccc(NC(=O)COc2ccc(Cl)cc2Cl)c1)S(C)(=O)=O	-	-	?	-	21µM	?
COc1cccc(-c2ccc3c(N)c(C(=O)NC4CC4)sc3n2)c1	-	?	?	?	?	?
N#CC1=C(N)Oc2n[nH]c(-c3ccccc3)c2C1c1cccnc1 (configuration not stated)	?	-	-	-	-	-
COCC(=O)N1CCC2(CC1)CCN(C(=O)Nc1cccc(F)c1)CC2	.	.	.	.	-	-
COc1cc(NC(=O)c2cccc3c2C(=O)N(C2CCCCC2)C3)cc(OC)c1	.	.	.	.	-	?
N#C/C(=C\c1ccco1)Sc1nc2ccccc2s1	-	?	-65.5	?	-	-
CC(C)c1ccc(CN2CCC(Oc3ccc(C(=O)N4CCCC4)cc3)CC2)cc1	-	-	-	-	?	?
Cc1ccc(S(=O)(=O)N2CC3C(=O)C[C@@H](c4ccccc4)N(S(=O)(=O)c4cccc(Cl)c4)C3CC2c2ccccc2)cc1 (some centres not stated)	.	.	-	.	?	23.1µM
NC(c1csc(Nc2nccc(C(F)(F)F)n2)n1)C1CCCCC1 (configuration not stated)	.	.	?	.	?	12µM
Cc1ccc(-c2nn(-c3ccccc3)cc2C(=O)NCC(c2cccs2)N2CCOCC2)cc1 (configuration not stated)	?	-	?	-	?	?
CC1CCN(c2ccc(-c3cccs3)nn2)CC1	?	-	-	-	?	10µM
COc1cc(-c2nnc(SCC(=O)N3CCOCC3)o2)cc(OC)c1OC	-	?	-	-	-	-
c1ccc(-n2nnc3ccccc32)cc1	-	-	-	-	-	-
CCN(CC)CCCNC(=O)c1cn(CC(C)C)c(=O)c2c1c1ccccc1n2C	-	-	-	-	-	-
Cc1cc(C(=O)CSc2cccc[n+]2[O-])c(C)n1-c1ccccc1	?	-	-	-	-	?
CCN(CC)c1nc(NC2CCN(C)CC2)c2cc(OC)c(OC)cc2n1	.	.	.	.	5.6µM	10µM
Cc1ccc(C)c(Nc2cc(C(=O)NCc3cccnc3)c3ccccc3n2)c1	?	-	-73.3	-	?	?
O=S(=O)(NCC(Nc1ccc(Cl)cc1)c1ccccc1)c1ccccc1 (configuration not stated)	-	?	-92	4.6µM	?	16µM
CCOC(=O)[C@]12CCCC=C1N(Cc1ccc(Cl)cc1Cl)C(=O)[C@H](CC(=O)N1CCN(C(=O)C3CC3)CC1)C2	.	.	-	.	?	?
Cc1ccc(S(=O)(=O)NCCc2cc3ccc(C)c(C)c3[nH]c2=O)cc1	-	-	-	-	?	18µM
CCCc1cnc2c(c1SCC(=O)N1CCC(C)CC1)c(=O)n(C)c(=O)n2C	-	.	.	.	16µM	21µM
CCC(C)c1ccc(S(=O)(=O)N2CCN(C(=O)c3ccc(Cl)c(S(=O)(=O)N4CCOCC4)c3)CC2)cc1 (configuration not stated)	.	-	-	-	?	18.4µM
O=c1onc2cnc3ccccc3n12	.	.	.	.	?	13µM
SMILES	Chronic BCR inh	SW480 rerep	IL1B secr inh	MCF10A rereplic	DT40 TDP1 CPT	DT40 TDP1 no CPT
CCN1CCN(C(=O)NC(C(=O)NC2C(=O)N3C(C(=O)O)=C(CSc4nnnn4C)CSC23)c2ccc(O)cc2)C(=O)C1=O (configuration not stated)	.	-	.	-	.	.
Clc1ccc(OCCCN2CCCCC2)c(Br)c1	?	-	-	?	?	?
CCc1ccc2[nH]c(=O)c(CN(CCN3CCCC3)C(=O)NC3CCCCC3)cc2c1	?	-	-56	-	16µM	23µM
CCOc1ccccc1NS(=O)(=O)c1ccc2c(c1)CC(C)N2C(=O)C1CC1 (configuration not stated)	.	.	.	.	?	15µM
Cc1cc(C)n(-c2ccc(Cl)c(C(=O)Nc3ccc(-c4nnc5n4CCCCC5)cc3)n2)n1	-	-	-	-	2.1µM	1.8µM
CCOC(=O)/C(C#N)=C\c1ccc(N2CCN(C/C=C/c3ccccc3)CC2)cc1	-	-	-	?	?	21µM
O=[N+]([O-])c1ccc(Oc2cc(NC3CCCCCCC3)c([N+](=O)[O-])cc2[N+](=O)[O-])cc1	-	-	-	-	?	-
Cn1c(=O)c2c(nc(NCc3cccnc3)n2Cc2ccccc2Cl)n(C)c1=O	-	-	-	-	?	?
CCOc1ccc(Cl)cc1S(=O)(=O)n1nnc2ccccc21	-	-	-	-	16µM	?
CCN(CC)c1ccc(C(=O)NCc2nc3cccnc3n2Cc2ccc(C)cc2)cc1	.	.	.	.	18µM	15µM
Cc1cc(C)c2c(N)c(C(=O)c3ccccc3)sc2n1	-	-	-	-	-	?
COc1ccc(Cn2c(CCC(=O)Nc3ccc(OC)c(Cl)c3)nc3cccnc32)cc1	.	.	.	.	-	?
Cc1cc(SCC(=O)NCC2CCCO2)nc2ccccc12 (configuration not stated)	-	-	-	-	-	-
COC(=O)C1CCN(C(=O)COC(=O)c2ccc(OC)c(S(=O)(=O)N3CCCc4ccccc43)c2)CC1	-	-	-	-	-	0.41µM
COc1ccc(C(=O)N2CCCC(O)C2)cc1OC1CCN(C(C)C)CC1 (configuration not stated)	?	-	-	-	-	-
COc1ccc(Nc2nc(-c3ccccc3)nc3ccccc23)c(OC)c1	?	?	-	?	?	20.6µM

Assay outcomes (PubChem)
